Assay results from PubChem BioAssay (EPA / NIEHS).
Calls of active or inactive are those of the source. The calls were made as follows: active = hit-call score of the fitted dose curve at least 0.9, where 1 is the maximum; inactive = score below 0.9.

How the values were obtained:
Details in all cases: mRNA level, 48 h; actives raise or lower the signal
[1] = read-out: CYP2C8 (gene 1558); experiment: LTEA_HepaRG_CYP2C8: Life Technologies and Expression Analysis (LTEA) Assay for CYP2C8 using HepaRG (AID 2283483)
Procedure, shortened: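 Differentiated human HepaRG cells were exposed for 48 h in serum-free induction medium to eight half-log concentrations up to 100 uM in 0.5% DMSO, in duplicate. CYP2C8 mRNA was measured by TaqMan qRT-PCR, normalized to ACTB, GAPDH and POLR2A, and fitted bidirectionally against DMSO.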

[2] = read-out: CYP2C9 (gene 1559); experiment: LTEA_HepaRG_CYP2C9: Life Technologies and Expression Analysis (LTEA) Assay for CYP2C9 using HepaRG (AID 2283484)
Procedure, shortened: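 Differentiated human HepaRG cells were exposed 48 h in serum-free induction medium to eight half-log concentrations up to 100 uM in 0.5% DMSO. CYP2C9 mRNA was measured by qRT-PCR, normalized to ACTB, GAPDH and POLR2A, and fitted bidirectionally against DMSO.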

[3] = read-out: CYP2E1 (gene 1571); experiment: LTEA_HepaRG_CYP2E1: Life Technologies and Expression Analysis (LTEA) Assay for CYP2E1 using HepaRG (AID 2283485)
Procedure, shortened: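 Differentiated HepaRG cells were treated in duplicate for 48 h with chemicals in 0.5% DMSO, from 100 uM downward in half-log dilutions. RNA was then analysed by qRT-PCR for CYP2E1 induction or loss.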

[4] = read-out: CYP4A11 (gene 1579); experiment: LTEA_HepaRG_CYP4A11: Life Technologies and Expression Analysis (LTEA) Assay for CYP4A11 using HepaRG (AID 2283486)
Procedure, shortened: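 Differentiated HepaRG cells, serum-free induction medium, exposed 48 h in duplicate to 8-point half-log series from 100 uM in 0.5% DMSO. CYP4A11 mRNA measured by qRT-PCR, normalized to ACTB, GAPDH, POLR2A; bidirectional fit versus DMSO.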

[5] = read-out: Cytochrome P450 3A4 (Homo sapiens) (UniProt P08684); experiment: LTEA_HepaRG_CYP3A4: Life Technologies and Expression Analysis (LTEA) Assay for CYP3A4 using HepaRG (AID 2283487)
Procedure, shortened: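 In a human hepatic line (HepaRG), duplicate wells were treated 48 h with up to 100 uM chemical in half-log dilutions. Endpoint: CYP3A4 mRNA induction or loss relative to 0.5% DMSO vehicle, by qRT-PCR.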

[6] = read-out: DNA damage-inducible transcript 3 (DDIT3), DDIT3 (gene 1649); experiment: LTEA_HepaRG_DDIT3: Life Technologies and Expression Analysis (LTEA) Assay for DNA damage-inducible transcript 3 (DDIT3) using HepaRG (AID 2283488)
Procedure, shortened: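 Changes in DDIT3 transcript, in either direction relative to 0.5% DMSO vehicle, were quantified by TaqMan qRT-PCR after 48 h chemical exposure of HepaRG cells at 8 concentrations, maximum 100 uM.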

[7] = read-out: Pro-epidermal growth factor (Homo sapiens) (UniProt P01133); experiment: LTEA_HepaRG_EGF: Life Technologies and Expression Analysis (LTEA) Assay for Epidermal growth factor (EGF) using HepaRG (AID 2283489)
Procedure, shortened: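 Differentiated human HepaRG cells, plated 48 h then switched to serum-free induction medium, were exposed for 48 h to test chemicals (8-point half-log series, top 100 uM, 0.5% DMSO). EGF mRNA was quantified by qRT-PCR, normalized to ACTB, GAPDH, POLR2A.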

[8] = read-out: Early growth response protein 1 (EGR1) transcription factor, EGR1 (gene 1958); experiment: LTEA_HepaRG_EGR1: Life Technologies and Expression Analysis (LTEA) Assay for Early growth response protein 1 (EGR1) transcription factor using HepaRG (AID 2283490)
Procedure, shortened: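 Differentiated human HepaRG cells in serum-free induction medium were exposed in duplicate for 48 h to eight concentrations (top 100 uM, half-log steps) in 0.5% DMSO. EGR1 mRNA was quantified by qRT-PCR, normalized to ACTB, GAPDH and POLR2A, and fitted bidirectionally versus DMSO.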

[9] = read-out: Ezrin (EZR), EZR (gene 7430); experiment: LTEA_HepaRG_EZR: Life Technologies and Expression Analysis (LTEA) Assay for Ezrin (EZR) using HepaRG (AID 2283491)
Procedure, shortened: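 Gain or loss of EZR mRNA is scored relative to 0.5% DMSO in human HepaRG cultures treated 48 h with test chemicals in duplicate, eight half-log concentrations from 100 uM.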

[10] = read-out: Cytochrome P450 3A7 (Homo sapiens) (UniProt P24462); experiment: LTEA_HepaRG_CYP3A7: Life Technologies and Expression Analysis (LTEA) Assay for CYP3A7 using HepaRG (AID 2283492)
Procedure, shortened: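 HepaRG cells plated 48 h, then dosed in serum-free induction medium for 48 h at 8 concentrations (top 100 uM, half-log steps, 0.5% DMSO). CYP3A7 mRNA by qRT-PCR, normalised to ACTB/GAPDH/POLR2A; bidirectional fit versus DMSO.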

Chain of Cytochrome P450 3A7 (Homo sapiens) (P24462 whole entry, looked up): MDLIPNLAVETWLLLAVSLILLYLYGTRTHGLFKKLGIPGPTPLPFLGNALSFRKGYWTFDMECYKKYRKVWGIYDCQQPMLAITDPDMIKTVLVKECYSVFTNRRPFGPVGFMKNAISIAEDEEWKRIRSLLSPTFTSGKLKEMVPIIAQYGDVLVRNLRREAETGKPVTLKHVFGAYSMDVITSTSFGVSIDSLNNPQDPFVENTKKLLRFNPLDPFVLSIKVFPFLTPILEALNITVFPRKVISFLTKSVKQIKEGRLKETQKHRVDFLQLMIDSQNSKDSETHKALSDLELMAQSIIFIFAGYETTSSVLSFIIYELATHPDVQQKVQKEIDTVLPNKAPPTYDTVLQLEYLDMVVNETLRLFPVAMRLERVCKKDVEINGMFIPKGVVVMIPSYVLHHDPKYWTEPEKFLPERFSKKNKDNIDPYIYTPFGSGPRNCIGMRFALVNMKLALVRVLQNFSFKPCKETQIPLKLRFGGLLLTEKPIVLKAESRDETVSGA
Chain of Cytochrome P450 3A4 (Homo sapiens) (P08684 whole entry, looked up): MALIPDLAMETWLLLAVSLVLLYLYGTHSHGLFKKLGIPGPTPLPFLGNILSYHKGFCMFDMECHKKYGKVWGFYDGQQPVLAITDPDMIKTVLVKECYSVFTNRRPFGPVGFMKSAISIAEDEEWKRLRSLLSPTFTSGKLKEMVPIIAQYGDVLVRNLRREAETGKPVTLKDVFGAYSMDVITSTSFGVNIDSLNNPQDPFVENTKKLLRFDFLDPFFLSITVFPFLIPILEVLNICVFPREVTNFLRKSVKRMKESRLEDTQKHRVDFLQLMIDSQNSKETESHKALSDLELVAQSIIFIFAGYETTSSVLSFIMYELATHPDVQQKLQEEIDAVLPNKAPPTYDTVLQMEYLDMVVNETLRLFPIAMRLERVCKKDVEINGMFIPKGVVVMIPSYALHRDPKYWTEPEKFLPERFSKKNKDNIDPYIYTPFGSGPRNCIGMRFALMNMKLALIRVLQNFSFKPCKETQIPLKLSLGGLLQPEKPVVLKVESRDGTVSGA

In the case of C[C@H]1[C@H](c2ccc(Cl)cc2)SC(=O)N1C(=O)NC1CCCCC1, the AC50 [1] is reported as 77.8 µM (active), the AC50 [2] is reported as 78.6 µM (active) and the AC50 [3] is reported as 32.5 µM (active). For the same compound, the AC50 [4] was 40.4 µM (active), the AC50 [5] was 90 µM (active) and the AC50 [6] was 72.3 µM (active). The outcome [7] was “inactive”, the outcome [8] was “inactive” and the AC50 [9] was 77.9 µM (active). For the same compound, the AC50 [10] was 61.6 µM (active).

For CNC(=O)Oc1ccccc1OC(C)C, the outcome [1] was “inactive”, the outcome [2] was “inactive” and the AC50 [3] was 22.2 µM (active). The outcome [4] was “inactive”, the AC50 [5] was 0.594 µM (active) and the outcome [6] was “inactive”. For the same compound, the outcome [7] was “inactive”, the outcome [8] was “inactive” and the outcome [9] was “inactive”. For the same compound, the AC50 [10] was 1.52 µM (active).

CNC(=O)CSP(=S)(OC)OC was tested, and the outcome [1] was “inactive”, the outcome [2] was “inactive” and the outcome [3] was “inactive”. The outcome [4] was “inactive”, the outcome [5] was “inactive” and the outcome [6] was “inactive”. The outcome [7] was “inactive”, the outcome [8] was “inactive” and the outcome [9] was “inactive”. For the same compound, the outcome [10] was “inactive”.

COP(=S)(OC)Oc1ccc(SC)c(C)c1 was tested, and the outcome [1] was “inactive”, the outcome [2] was “inactive” and the AC50 [3] was 18.9 µM (active). The outcome [4] was “inactive”, the outcome [6] was “inactive” and the outcome [7] was “inactive”. The outcome [8] was “inactive” and the outcome [9] was “inactive”.

In the case of CC[C@H](C)[C@H]1O[C@]2(C=C[C@@H]1C)C[C@@H]1C[C@@H](C/C=C(\C)[C@@H](O[C@H]3C[C@H](OC)[C@@H](O[C@H]4C[C@H](OC)[C@@H](O)[C@H](C)O4)[C@H](C)O3)[C@@H](C)/C=C/C=C3\CO[C@@H]4[C@H](O)C(C)=C[C@@H](C(=O)O1)[C@]34O)O2 (tested in a mixture with another compound), the AC50 [1] is reported as 14.1 µM (active), the AC50 [2] is reported as 7.85 µM (active) and the AC50 [3] is reported as 8.08 µM (active). For the same compound, the AC50 [4] was 7.39 µM (active), the AC50 [5] was 10 µM (active) and the AC50 [6] was 10.1 µM (active). The AC50 [7] was 48.4 µM (active), the outcome [8] was “inactive” and the AC50 [9] was 7.92 µM (active). For the same compound, the outcome [10] was “inactive”.

For CCc1ccc(C(=O)NN(C(=O)c2cc(C)cc(C)c2)C(C)(C)C)cc1, the AC50 [1] was 12.1 µM (active), the outcome [2] was “inactive” and the AC50 [3] was 42.4 µM (active). The AC50 [4] was 77.2 µM (active), the AC50 [5] was 3.75 µM (active) and the outcome [6] was “inactive”. For the same compound, the outcome [7] was “inactive”, the AC50 [8] was 50 µM (active) and the outcome [9] was “inactive”. For the same compound, the AC50 [10] was 12.1 µM (active).

In the case of CC(C)N(C(=O)COc1nnc(C(F)(F)F)s1)c1ccc(F)cc1, the outcome [1] is reported as “inactive”, the outcome [2] is reported as “inactive” and the AC50 [3] is reported as 42.2 µM (active). For the same compound, the outcome [4] was “inactive”, the outcome [5] was “inactive” and the outcome [6] was “inactive”. For the same compound, the outcome [7] was “inactive”, the outcome [8] was “inactive” and the outcome [9] was “inactive”. The outcome [10] was “inactive”.

In the case of O=[N+]([O-])/N=C1\NCCN1Cc1ccc(Cl)nc1, the AC50 [1] is reported as 74.1 µM (active), the AC50 [2] is reported as 38.1 µM (active) and the AC50 [3] is reported as 34.8 µM (active). For the same compound, the outcome [4] was “inactive”, the outcome [5] was “inactive” and the outcome [6] was “inactive”. For the same compound, the AC50 [7] was 30.2 µM (active), the outcome [8] was “inactive” and the outcome [9] was “inactive”. For the same compound, the outcome [10] was “inactive”.

For CCOC1Oc2ccc(OS(C)(=O)=O)cc2C1(C)C (stereo not drawn), the AC50 [1] was 86.4 µM (active), the AC50 [2] was 82 µM (active) and the AC50 [3] was 62.6 µM (active). For the same compound, the AC50 [4] was 69.1 µM (active), the AC50 [5] was 11.8 µM (active) and the AC50 [6] was 93 µM (active). The outcome [7] was “inactive”, the outcome [8] was “inactive” and the AC50 [9] was 78.8 µM (active). For the same compound, the outcome [10] was “inactive”.

For O=S1OCC2C(CO1)C1(Cl)C(Cl)=C(Cl)C2(Cl)C1(Cl)Cl (stereo not drawn), the AC50 [1] was 81.1 µM (active), the AC50 [2] was 82.4 µM (active) and the AC50 [3] was 55.7 µM (active). For the same compound, the AC50 [4] was 62.6 µM (active), the AC50 [5] was 11.7 µM (active) and the AC50 [6] was 80 µM (active). For the same compound, the outcome [7] was “inactive”, the outcome [8] was “inactive” and the outcome [9] was “inactive”. The AC50 [10] was 50 µM (active).

For O=C(NC(=O)c1c(F)cccc1F)Nc1ccc(OC(F)(F)C(F)OC(F)(F)F)c(Cl)c1 (stereo not drawn), the outcome [1] was “inactive”, the outcome [2] was “inactive” and the outcome [3] was “inactive”. The outcome [4] was “inactive”, the outcome [5] was “inactive” and the outcome [6] was “inactive”. The outcome [7] was “inactive”, the outcome [8] was “inactive” and the outcome [9] was “inactive”. The outcome [10] was “inactive”.
